The text below walks through data of PubChem BioAssay (NCATS).

Unmarked numbers belong to inactive results. Records with an inconclusive call do not appear. The source made the active and inactive calls. Unless noted, the call rests on the fitted dose curve; in most records, active means well fitted curve in either direction with a large enough effect (not every such curve was filed as active); inconclusive means small, poorly fitted or top-dose-only effect, or another doubt; inactive means flat fitted curve, though single readings scatter.

For assay [1], the target named is Lysosomal acid glucosylceramidase (Homo sapiens) (UniProt P04062). The assay can be described thus: Glucocerebrosidase-p2 (AID 348; in the data active means potency below about 10 µM; further: potency means the concentration at half of the fitted maximal effect). Particulars: purified GBA, blue fluorogenic substrate, 40 min. A digest of the protocol:
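Compounds titrated from 0.6 nM upwards against 0.2 nM enzyme in pH 5.9 citric acid/KH2PO4, taurocholate, tween-20; blue fluorogenic substrate 80 uM, 40 min room temperature, stopped and read Ex 365/Em 440 for AC50.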

Assay [2] can be described thus: AP1 Signaling Pathway (AID 357). Further: on the % scale 0 is the no-effect control and ±100 the full control effect. As to conditions: ME-180 AP-1-bla reporter, EGF-induced, beta-lactamase ratio, 5 h; at 7.69 µM (top of the series) unless noted. A digest of the protocol:
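ME-180 cells with beta-lactamase reporter under AP-1 response element, stimulated with EC50 EGF; compounds tested in titration series, 5 h at 37 °C. CCF4 substrate added 2.5 h at room temperature; 460/530 nm emission ratio gave %activity and AC50.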

Assay [3] concerns the target Cytochrome P450 1A2 (Homo sapiens) (UniProt P05177). Briefly: p450-cyp1a2 (AID 410; calls by dose curve; further: potency means the concentration at half of the fitted maximal effect;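 on activity change, negative = inhibition: -100% = full effect of reference inhibitor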). Particulars: recombinant CYP1A2, luciferin-ME demethylation, luminescence; series mostly up to 11.4 µM. In short, it runs like this: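 20nM CYP1A2 with 100uM Luciferin-ME (at Km) in 100mM KPO4; compound preincubated 10 min, NADPH regeneration added, 60 min at room temperature. Luciferin quantified by luminescence after detection reagent; normalized to 57 uM furafylline.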

Assay [4] is described as follows: NFAT Signaling Pathway (AID 444).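 Further: carbachol stimulus at about its EC50 of 1 µM final; on the % scale 0 is the no-effect control and ±100 the full control effect.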 As to conditions: Jurkat NFAT-bla M1, carbachol, beta-lactamase ratio, 5 h; at 7.69 µM (top of the series) unless noted. In short, it runs like this: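 Read-out: CCF4 FRET ratio (460 nm/530 nm) after 1 h RT dye loading, used for %activity and AC50 from titration series. Cells: Jurkat NFAT-β-lactamase/M1 line, treated with compound plus 1 uM carbachol for 5 h, 37 °C.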

A short description of assay [5]: Stat Signaling Pathway (AID 446).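 Further: ME-180 cervical cancer cells given 40 pM IL-6 alongside compound; SIE-controlled beta-lactamase reporter measured as 460/530 nm FRET emission ratio; on the % scale 0 is the no-effect control and ±100 the full control effect.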 As to conditions: ME-180 SIE beta-lactamase reporter, IL-6 stimulated, 5 h; at 7.69 µM (top of the series) unless noted. A digest of the protocol: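 Screening format detects activators and inhibitors alike: ME-180 SIE-bla cells stimulated at 40 pM IL-6 for 5 hrs with compound, then dual-emission beta-lactamase read at 405 nm excitation.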

Assay [6] concerns the target Glucocorticoid receptor (Homo sapiens) (UniProt P04150). The assay can be described thus: GR-GFP Redistribution (AID 450;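 active means compounds whose dose series gives a full or clear partial fitted curve of increased nuclear translocation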; further: potency means the concentration at half of the fitted maximal effect). Particulars: U2OS GR-GFP nuclear translocation, laser cytometry, 2 h.
The target is the same in assay [7]. Briefly: GR-EFC Redistribution (AID 451; calls by dose curve; further: potency means the concentration at half of the fitted maximal effect). Particulars: CHO-K1 GR-EFC translocation, beta-gal luminescence, 2 h. A digest of the protocol: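 Translocation of GR-ED fusion to nuclear EA restores b-gal, read by luminescence after 1 h room-temperature detection. Engineered CHO-K1 biosensor cells, 1,000/well, exposed 2 h at 37 C to titrations up to 46 uM final.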
Assay [8] has as its target Mitogen-activated protein kinase 10 (Mus musculus) (UniProt Q61831). The assay can be described thus: JNK3 AlphaScreen Assay (AID 530).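 Further: kinase came from lysate of stimulated human HepG2 cells; signal reports phosphorylation of biotinylated GST-cJun 1-79 at Ser73 with 10 µM ATP; on the % scale 0 is the no-effect control and ±100 the full control effect.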 Particulars: JNK3 lysate, c-Jun phosphorylation; series mostly up to 11.4 µM. A digest of the protocol:
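Compound titrations were preincubated 15 minutes at room temperature with substrate, antibody and pre-activated JNK3-containing HepG2 lysate. Reactions were started with 10 uM ATP and stopped with EDTA-containing bead buffer for AlphaScreen detection.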

Assay [9] deals with 3',5'-cyclic-AMP phosphodiesterase 4B (Homo sapiens) (UniProt Q07343). Briefly: qHTS Assay for Inhibitors of PDE-IV (AID 607; active means well fitted activation curve with a large enough effect in the main read-out, with a control signal flat, not every such curve was filed as active; further: % of control where 0% means no effect). As to conditions: HEK293 ACTOne CNG channel cells, membrane potential fluorescence; series mostly up to 22.9 µM. A digest of the protocol:
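The readout is membrane depolarisation from a cAMP-sensing CNG channel, detected with a potential dye at ex 535/em 590. Cells were HEK293-derived (endogenous PDE-IV) at 1000 cells/well, titrated up to 22.9 uM final.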
(In general: Quantitative high-throughput screening tests each substance at several concentrations.)

Sequence of 3',5'-cyclic-AMP phosphodiesterase 4B (Homo sapiens) (Q07343 whole entry, looked up): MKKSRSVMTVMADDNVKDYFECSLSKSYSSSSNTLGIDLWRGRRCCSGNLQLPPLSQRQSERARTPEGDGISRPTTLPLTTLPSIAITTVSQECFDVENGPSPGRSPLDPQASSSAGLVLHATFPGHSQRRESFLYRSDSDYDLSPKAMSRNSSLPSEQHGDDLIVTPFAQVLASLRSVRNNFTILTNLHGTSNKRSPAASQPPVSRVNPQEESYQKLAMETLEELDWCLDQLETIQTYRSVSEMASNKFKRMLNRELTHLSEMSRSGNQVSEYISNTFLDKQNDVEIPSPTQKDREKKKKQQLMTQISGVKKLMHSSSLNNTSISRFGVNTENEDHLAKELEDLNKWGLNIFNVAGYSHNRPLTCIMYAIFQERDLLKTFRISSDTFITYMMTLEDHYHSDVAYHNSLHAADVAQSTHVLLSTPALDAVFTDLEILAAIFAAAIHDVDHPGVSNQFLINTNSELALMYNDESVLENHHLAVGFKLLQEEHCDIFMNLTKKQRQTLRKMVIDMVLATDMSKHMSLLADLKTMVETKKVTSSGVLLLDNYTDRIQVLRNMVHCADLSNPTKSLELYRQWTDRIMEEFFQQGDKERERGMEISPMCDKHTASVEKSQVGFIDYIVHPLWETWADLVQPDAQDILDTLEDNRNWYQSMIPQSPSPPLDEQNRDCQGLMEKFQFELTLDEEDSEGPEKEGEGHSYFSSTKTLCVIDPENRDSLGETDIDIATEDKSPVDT
Sequence of Glucocorticoid receptor (Homo sapiens) (P04150 whole entry, looked up, the tested form may be a part): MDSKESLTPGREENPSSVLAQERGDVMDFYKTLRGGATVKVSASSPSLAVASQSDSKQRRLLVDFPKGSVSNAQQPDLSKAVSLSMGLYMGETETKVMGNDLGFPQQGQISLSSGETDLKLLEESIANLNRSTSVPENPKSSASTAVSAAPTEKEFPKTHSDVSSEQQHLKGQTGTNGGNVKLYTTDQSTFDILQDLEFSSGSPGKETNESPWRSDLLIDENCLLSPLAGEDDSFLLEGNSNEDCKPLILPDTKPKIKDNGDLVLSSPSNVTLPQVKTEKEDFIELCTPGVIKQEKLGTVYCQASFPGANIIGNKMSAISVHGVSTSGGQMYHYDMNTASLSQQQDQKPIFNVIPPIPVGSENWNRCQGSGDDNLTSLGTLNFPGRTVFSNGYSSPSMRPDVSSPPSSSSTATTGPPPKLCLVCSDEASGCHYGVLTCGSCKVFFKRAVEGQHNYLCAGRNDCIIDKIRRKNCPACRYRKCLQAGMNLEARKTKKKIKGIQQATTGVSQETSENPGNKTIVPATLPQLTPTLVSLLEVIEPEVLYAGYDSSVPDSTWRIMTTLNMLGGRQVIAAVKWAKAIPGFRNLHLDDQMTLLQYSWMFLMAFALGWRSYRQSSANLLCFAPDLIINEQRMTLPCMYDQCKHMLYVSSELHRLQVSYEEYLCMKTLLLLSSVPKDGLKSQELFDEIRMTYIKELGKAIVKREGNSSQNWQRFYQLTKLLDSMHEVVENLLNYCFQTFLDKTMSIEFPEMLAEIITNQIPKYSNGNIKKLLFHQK
Sequence of Cytochrome P450 1A2 (Homo sapiens) (P05177 whole entry, looked up): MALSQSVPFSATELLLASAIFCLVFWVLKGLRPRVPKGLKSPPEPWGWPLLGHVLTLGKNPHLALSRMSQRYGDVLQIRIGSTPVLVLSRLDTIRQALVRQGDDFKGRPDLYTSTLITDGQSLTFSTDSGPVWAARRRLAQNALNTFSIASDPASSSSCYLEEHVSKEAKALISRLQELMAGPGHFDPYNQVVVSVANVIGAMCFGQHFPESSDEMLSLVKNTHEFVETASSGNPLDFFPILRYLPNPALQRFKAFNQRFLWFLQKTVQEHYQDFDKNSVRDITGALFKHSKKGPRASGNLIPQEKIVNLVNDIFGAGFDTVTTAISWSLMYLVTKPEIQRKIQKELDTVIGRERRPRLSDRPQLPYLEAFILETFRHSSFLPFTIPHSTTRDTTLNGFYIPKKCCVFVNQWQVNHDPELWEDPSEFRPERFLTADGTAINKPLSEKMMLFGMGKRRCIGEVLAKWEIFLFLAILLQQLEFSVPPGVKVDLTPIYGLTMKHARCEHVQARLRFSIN
Sequence of Lysosomal acid glucosylceramidase (Homo sapiens) (P04062 whole entry, looked up): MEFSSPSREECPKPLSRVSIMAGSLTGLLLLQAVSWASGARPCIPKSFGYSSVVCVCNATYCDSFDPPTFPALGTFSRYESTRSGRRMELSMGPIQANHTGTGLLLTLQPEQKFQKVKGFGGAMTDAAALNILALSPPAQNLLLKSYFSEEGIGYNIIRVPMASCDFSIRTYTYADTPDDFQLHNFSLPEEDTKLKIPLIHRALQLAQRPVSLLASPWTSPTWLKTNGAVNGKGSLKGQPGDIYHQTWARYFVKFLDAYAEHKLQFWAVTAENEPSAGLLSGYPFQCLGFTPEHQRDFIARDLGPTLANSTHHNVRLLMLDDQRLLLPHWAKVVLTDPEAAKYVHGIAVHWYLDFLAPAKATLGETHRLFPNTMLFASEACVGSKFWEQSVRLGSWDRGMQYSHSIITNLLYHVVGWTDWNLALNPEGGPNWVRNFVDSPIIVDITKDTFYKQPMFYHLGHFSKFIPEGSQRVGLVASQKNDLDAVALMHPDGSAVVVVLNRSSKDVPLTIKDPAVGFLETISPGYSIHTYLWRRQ

For the compound `COc1ccc2nccc(SCC(=O)O)c2c1`, the Potency is more than 11.4 µM in assay [1], 3.98 µM (active) in assay [3], more than 46 µM in [6] and more than 9.22 µM in [7]. Further, the results for the activity change, negative = inhibition in assay [2] and in assay [4] were 7.58% and 6.79%, respectively. Moreover, in assay [5], the activity, negative = inhibition was -2.7%. In addition, the Potency entry in assay [8] and in [9] was “inactive” in each case.
For `O=C(O)[C@@H]1[C@@H]2C[C@@H]3[C@@H](OC(=O)[C@@H]31)[C@H]2Br`, the Potency in assay [1] was more than 11.4 µM; in assay [6] it was more than 46 µM; in assay [7] it was more than 9.22 µM. Further, the figures for the activity change, negative = inhibition in [2] and in [4] were 4.57% and -26.7%, respectively. The Potency entry in assay [3], in assay [8] and in assay [9] was “inactive” throughout. The activity, negative = inhibition in [5] was 5.86%.
As for `O=C(CN1C(=O)c2ccccc2C1=O)NC1(C(=O)O)CCCC1`, the Potency in assay [1] is more than 11.4 µM; in assay [6], more than 46 µM; in assay [7], more than 9.22 µM. For the same compound, the results for the activity change, negative = inhibition in assay [2], in assay [3] and in assay [4] were -5.19%, -2.1% [at 2.29 µM] and -0.506%, respectively. In assay [5], the activity, negative = inhibition is 7.15%. In addition, the Potency result in assay [8] and in assay [9] was “inactive” in each case.
As for `CN(CC(=O)O)Cc1oc(CO)cc(=O)c1O`, the Potency in assay [1] is more than 11.4 µM; in assay [6], more than 46 µM; in assay [7], more than 9.22 µM. Moreover, the activity change, negative = inhibition in assay [2] is 6.02%; in assay [4], 10%. Besides, the Potency result in [3], in [8] and in assay [9] was “inactive” each time. Also, in assay [5], the activity, negative = inhibition was 5.1%.
For the compound `OCCNc1ncnc2nc[nH]c12`, the Potency in [1] was more than 11.4 µM; in assay [6], more than 46 µM; in assay [7], more than 9.22 µM. Further, the activity change, negative = inhibition in assay [2] is 7.92%; in assay [4], 9%. Moreover, the Potency entry in assay [3], in assay [8] and in assay [9] was “inactive” throughout. In addition, the activity, negative = inhibition in assay [5] is 2.92%.
As to `c1ccc(CSc2nnc3c4ccccc4c4ccccc4c3n2)cc1`, the Potency in [1] is more than 11.4 µM; in assay [3] it was 0.2 µM (active); in assay [6], more than 46 µM; in [7] it was more than 9.22 µM. In addition, the results for the activity change, negative = inhibition in assay [2] and in assay [4] were 6.19% and -12.6%, respectively. For the same compound, the activity, negative = inhibition in assay [5] was 1.88%. Besides, the Potency result in [8] and in assay [9] was “inactive” in each case.
With `O=C(O)c1c[nH]c2cc(OCc3ccccc3)ccc2c1=O`, the Potency in assay [1] is more than 11.4 µM; in assay [6], more than 46 µM; in assay [7], more than 9.22 µM. Also, the activity change, negative = inhibition in assay [2] is -8.18%; in assay [4], 5.14%. The Potency result in assay [3], in assay [8] and in assay [9] was “inactive” throughout. The activity, negative = inhibition in assay [5] is -8.65%.
Take `NC(N)=NNC(=O)C(=O)O`: the Potency is more than 11.4 µM in [1], more than 46 µM in assay [6] and more than 9.22 µM in assay [7]. Further, the activity change, negative = inhibition in assay [2] is 2.05%; in [4] it was 4.61%. In addition, the Potency entry in assay [3], in assay [8] and in [9] was “inactive” in each case. The activity, negative = inhibition in assay [5] was 2.14%.
Regarding `NC(N)=NC(N)=Nc1c(F)c(F)c(F)c(F)c1F`, the values for the Potency in assay [1], in assay [6] and in assay [7] were more than 11.4 µM, more than 46 µM and more than 9.22 µM, respectively. For the same compound, the activity change, negative = inhibition in [2] is 8.28%; in assay [3] it was 10.9% [at 2.29 µM]; in assay [4], -23.3%. Also, in assay [5], the activity, negative = inhibition was 3%. Moreover, the Potency result in assay [8] and in assay [9] was “inactive” each time.
In the case of `O=NN(Cc1ccc(Cl)cc1)[C@@H](C(=O)O)c1ccccc1`, the Potency in [1] was more than 11.4 µM; in [3], 5.01 µM (active); in assay [6] it was more than 46 µM; in assay [7], more than 9.22 µM. Also, the activity change, negative = inhibition in assay [2] was 15.1%; in [4], -4.59%. Further, the activity, negative = inhibition in assay [5] is 0.591%. Moreover, the Potency entry in assay [8] and in [9] was “inactive” each time.
For `NN(CC(=O)O)CC(=O)O`, the results for the Potency in assay [1], in assay [6] and in [7] were more than 11.4 µM, more than 46 µM and more than 9.22 µM, respectively. In addition, the activity change, negative = inhibition in assay [2] is -2.45%; in assay [4], -1.35%. For the same compound, the Potency entry in [3], in assay [8] and in assay [9] was “inactive” each time. The activity, negative = inhibition in [5] was -0.699%.
Consider `Cn1c(C[C@@H](O)c2nc3ccccc3n2C)nc2ccccc21`, for which the Potency is more than 11.4 µM in assay [1], more than 46 µM in [6] and more than 9.22 µM in [7]. For the same compound, the activity change, negative = inhibition in assay [2] was 11.7%; in assay [3] it was -2.6% [at 2.29 µM]; in assay [4] it was 13.3%. In assay [5], the activity, negative = inhibition is 8.01%. Moreover, the Potency entry in [8] and in [9] was “inactive” in each case.
Regarding `C/C(=N\NC(N)=S)c1ccc[nH]1`, the Potency in assay [1] is more than 11.4 µM; in [3] it was 3.16 µM (active); in assay [6], more than 46 µM; in assay [7], more than 9.22 µM. Also, the figures for the activity change, negative = inhibition in assay [2] and in assay [4] were 0.43% and 12%, respectively. Further, in assay [5], the activity, negative = inhibition was -24.4%. Moreover, the Potency entry in [8] and in [9] was “inactive” each time.
`CC(C)(C[C@@]1(C)NC(=O)NC1=O)OCc1ccccc1`: the Potency in assay [1] is more than 11.4 µM; in assay [6], more than 46 µM; in assay [7] it was more than 9.22 µM. The activity change, negative = inhibition is -2.92% in [2], -12.1% [at 2.29 µM] in [3] and -0.038% in [4]. Besides, in assay [5], the activity, negative = inhibition is 0.608%. The Potency entry in assay [8] and in assay [9] was “inactive” in each case.
